Source: the supplement of paper PMC10941209

Each molecule was assayed on HFF (assay: cell viability relative to DMSO control; higher = less cytotoxic). Details: 1 µM; 72 h.
Method: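 Single-dose cytotoxicity screen of the MMV Pandemic Response Box at 1 uM on human foreskin fibroblasts (HFF), 72 h at 37 C. Viability measured by MTT (OD 550 nm) and normalised to the DMSO control (% survival).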
Work on `COc1cc(C2C3=C(CC(C)(C)CC3=O)Nc3ccccc3N2C(C)=O)ccc1OCc1ccccc1` (configuration not stated) yielded a cell viability of 67.1%. In the case of `CC(C)/N=c1\cc2n(-c3ccc(Cl)cc3)c3ccccc3nc-2cc1Nc1ccc(Cl)cc1`, the cell viability is reported as 72.6%. `N#C/C(=C1/SC[C@H](c2ccc(Cl)cc2Cl)S1)n1ccnc1` was tested, and the cell viability was 74.7%. Work on `Nc1nc2c(ncn2COCCO)c(=O)[nH]1` yielded a cell viability of 68.8%. For `CCCCC(CC)CNC(=N)NC(=N)NCCCCCCNC(=N)NC(=N)NCC(CC)CCCC` (configuration not stated), the cell viability was 63.4%. `CC1=C(/C=C/C(C)=C/C=C/C(C)=C/C(=O)Nc2ccc(O)cc2)C(C)(C)CCC1` was tested, and the cell viability was 70.8%. Molecule `COc1cccc(N2CCN(C3=Nc4c(F)cccc4[C@H](CC(=O)O)N3c3cc(C(F)(F)F)ccc3OC)CC2)c1` has a cell viability of 55.7%. In the case of `CC(C)(C)c1ccc(C(Cn2cccc(C(F)(F)F)c2=O)NC2Cc3ccccc3C2)cc1` (configuration not stated), the cell viability is reported as 67.8%. Molecule `O=C(O)C[C@H]1CC[C@H](c2ccc(-c3ccc(Nc4ccc(C(F)(F)F)nc4)cn3)cc2)CC1` has a cell viability of 67.6%. In the case of `CC[C@@H](CO)NCCN[C@@H](CC)CO`, the cell viability is reported as 76.1%. `C[C@H](Cn1cnc2c(N)ncnc21)OCP(=O)(O)O` gave a cell viability of 58.1%. With `C[C@@H](c1nc(-c2ccc(C#N)cc2)cs1)[C@](O)(Cn1cncn1)c1ccc(F)cc1F` the cell viability was 62.9%. `Cc1nc(N(C)C(=O)Cc2ccc(-c3ccccn3)cc2)sc1S(N)(=O)=O` was tested, and the cell viability was 66.3%. `CNCC(=O)OCc1cccnc1N(C)C(=O)OC(C)[n+]1cnn(C[C@](O)(c2cc(F)ccc2F)[C@@H](C)c2nc(-c3ccc(C#N)cc3)cs2)c1` (some centres not stated) was tested, and the cell viability was 60.6%. Molecule `C[C@H]1[C@@H](c2cccc(C(F)(F)F)c2)OC(=O)N1C(=O)NCc1cncc2ccccc12` has a cell viability of 70%. For `N#CCN1C(=O)COc2cc(F)c(N3C(=O)c4ccccc4C3=O)cc21`, the cell viability was 63.5%. `O=[N+]([O-])c1cn2c(n1)OC[C@@H](OCc1ccc(OC(F)(F)F)cc1)C2` was tested, and the cell viability was 64.4%. In the case of `CN(O)C(=O)c1cc2c(CN3CCC[C@H]3C(N)=O)cn(Cc3ccc(F)cc3)c2cn1`, the cell viability is reported as 64.1%. `CCNC(=O)Nc1cc2c(-c3ccnc(C)c3)ccc(CNC(=O)OC)c2cn1` showed a cell viability of 62.7%. Work on `c1ccc(Cn2c(-c3ccccn3)nc3ccccc32)cc1` yielded a cell viability of 63.2%. Molecule `O=C(Nc1nnc(-c2ccc(Cl)cc2)o1)c1nc2ccccc2s1` has a cell viability of 65.8%. With `COc1ccc2cc3[n+](cc2c1OCCN(CCn1cncn1)Cc1ccc(F)cc1F)CCc1cc2c(cc1-3)OCO2` the cell viability was 61.3%. Work on `N=C(N)c1ccc(COc2ccc(Cl)cc2)cc1` yielded a cell viability of 65.4%. `O=C(Cn1cnc2ccccc2c1=O)Nc1ccccc1` showed a cell viability of 62.8%. Work on `CCCCCCC1c2ccc(O)cc2Oc2cc(O)ccc21` yielded a cell viability of 72.2%. Work on `Nc1nc2c(ncn2/C=C2/CC2(CO)CO)c(=O)[nH]1` yielded a cell viability of 63.8%. For `CC(C)(C)c1ccc(Oc2ccc(N)cc2)cc1`, the cell viability was 68.3%. `O=C(/C=C\n1cnc(-c2cc(C(F)(F)F)cc(C(F)(F)F)c2)n1)NNc1ccccn1` showed a cell viability of 62%. `O=C(CC1Sc2ncnn2C1=O)Nc1ccc(Br)cc1` (configuration not stated) was tested, and the cell viability was 59.7%. `CCc1ccccc1OCCN1CCCCCC1` showed a cell viability of 55.1%. Molecule `O=c1nc(N2CCN(CC3CCCCC3)CC2)sc2c([N+](=O)[O-])cc(C(F)(F)F)cc12` has a cell viability of 57.6%. Molecule `Clc1ccc(Cn2c(CN3CCCC3)nc3ccccc32)cc1` has a cell viability of 67.7%. Molecule `COc1ccc(C[C@@H](C)[C@@H](C)Cc2ccc(OC)c(OC)c2)cc1OC` has a cell viability of 65.2%. Molecule `C[C@@H](NC(=O)c1cccc(-c2cnc(-c3cc4ccccc4cn3)[nH]2)c1)c1ccc(F)cc1` has a cell viability of 74.3%. Molecule `O=[N+]([O-])/C(Br)=C/c1ccc(Br)o1` has a cell viability of 63.2%. `CC(C)c1ccc(COc2cccc(-c3cc([S+](C)[O-])c(C#N)c(=O)[nH]3)c2)cc1` (configuration not stated) gave a cell viability of 76.9%. `CCCC1(C2CC2)c2cc(Cl)ccc2NC(=O)N1C` (configuration not stated) showed a cell viability of 62.3%.
